{"source": "PubChem BioAssay (Tox21)", "note": "Inconclusive results are not listed. Activity calls are given as the source filed them. Calls come from the whole dose curve; as a rule, active = well fitted inhibition curve with a large enough effect in the repeat runs; inconclusive = weak or mixed curves, or effect the other way; inactive = no such curve, though single readings can be large or run the other way. % is set by controls: 0 for no effect and ±100 for the full control effect; potency is the fitted concentration of half-maximal effect."}
{"target": "Nuclear receptor subfamily 1 group I member 3 (Homo sapiens) (UniProt Q14994)", "sequence (Q14994 whole entry, looked up)": "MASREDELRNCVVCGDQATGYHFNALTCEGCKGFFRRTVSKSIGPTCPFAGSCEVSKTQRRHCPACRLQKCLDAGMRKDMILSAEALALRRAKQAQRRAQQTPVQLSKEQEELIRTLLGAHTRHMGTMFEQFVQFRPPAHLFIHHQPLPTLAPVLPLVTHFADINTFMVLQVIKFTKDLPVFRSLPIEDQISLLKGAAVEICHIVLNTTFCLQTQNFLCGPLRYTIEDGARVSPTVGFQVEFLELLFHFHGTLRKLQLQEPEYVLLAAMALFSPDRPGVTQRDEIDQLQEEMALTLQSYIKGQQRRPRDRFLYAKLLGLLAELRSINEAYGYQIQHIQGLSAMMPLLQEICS", "test": "qHTS assay to identify small molecule antagonists of the constitutive androstane receptor (CAR) signaling pathway (AID 1224838);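 note: HepG2 cells stably expressing hCAR with CYP2B6 luciferase reporter stimulated by CITCO; nearly all actives have a fitted effect of over 40% in size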", "conditions": "HepG2-CYP2B6-hCAR luciferase, CITCO-stimulated, 24 h; series mostly up to 92.4 µM; activity, negative = inhibition: at the top concentration", "excerpt": "U.S. Tox21 Program National Center for Advancing Translational Sciences [NCATS] NIH Chemical Genomics Center [NCGC] U.S. Environmental Protection Agency [EPA] National Institutes of Environmental Health Sciences [NIEHS] National Toxicology Program [NTP] U.S. Food and Drug Administration [FDA] Tox21 Assay Overview: The constitutive androstane receptor (CAR) is a nuclear receptor which regulates multiple drug metabolizing enzymes (DMEs) and transporters. Activating CAR will generally increase the transcription and subsequent translation of CYP2B6 and CYP3A4. These two DMEs represent about 50% of the drug metabolizing potential in the body. When CAR is deactivated, the metabolizing potential in the body will decrease, subsequently increasing the toxicity in the body or lowering the therapeutic potential of a pro-drug. Recently, there have also been studies performed indicating CARs role in energy metabolism and cancer therapy. Therefore, inhibiting CARs activity could have a potential effect on diabetes and cancer. Identifying environmental toxins and compounds which modulate CAR, through the use of the Tox21 10K compound collection, will be an important step in determining the toxicity and potential therapeutic effects these factors will have on the human body.\nTox21 Assay Protocol Summary: A double-stable (hCAR and CYP2B6-2.2kb) transfected cell line, derived from human hepatoma (HepG2) cells, was utilized for the duration of the quantitative high-throughput screens. The HepG2-CYP2B6-hCAR cells suspended in DMEM culture medium supplemented with 10% FBS, 5 ug/mL blasticidin, 0.5 mg/mL geneticin, 100 U/mL penicillin and 100 ug/mL streptomycin were dispensed at 2500 cells/4 uL/well in 1536-well white solid bottom plates using a Multidrop Combi. After the assay plates were incubated at 37 C/5% CO2 for 4 hrs, 23 nL of compounds at 15 concentrations (from 5-48 columns) or positive control (from 1 to 4 columns) were transferred to the assay plates using a Pintool station. One uL of CITCO, was added using a Flying Reagent Dispenser to generate a final concentration of 50 nM CITCO inside each well. After a 24 hr incubation period at 37 C/5% CO2, four uL of ONE-Glo reagent was added into the assay plates using a Flying Reagent Dispenser. After a 30 min incubation period at room temperature, the luminescence intensity in the assay plates was measured using a ViewLux plate reader."}
{"smiles": "CC(C(=O)O)c1ccc(-c2ccccc2)c(F)c1", "note": "(stereo not given)", "activity, negative = inhibition": "6% (inactive)"}
{"smiles": "COc1ccc(C(C)=O)cc1", "activity, negative = inhibition": "3.11% (inactive)"}
{"smiles": "CC1=CCC(C(C)C)C=C1", "note": "(stereo not given)", "activity, negative = inhibition": "23.4% (inactive)"}
{"smiles": "CCCCCCCCCO", "activity, negative = inhibition": "8.26% (inactive)"}
{"smiles": "Cc1ccccc1N=Nc1ccc(N=Nc2c(O)ccc3ccccc23)c(C)c1", "activity, negative = inhibition": "74.6% [at 42.5 µM] (inactive)"}
{"smiles": "CC1(C)[C@H]2CC[C@]1(C)[C@H](O)C2", "activity, negative = inhibition": "3.12% (inactive)"}
{"smiles": "CCCCCOC(=O)c1ccc(O)cc1", "activity, negative = inhibition": "150% (inactive)"}
{"smiles": "C=CCCCCCC", "activity, negative = inhibition": "-5.47% (inactive)"}
{"smiles": "O=C(Nc1ccccc1)OCC(CN1CCCCC1)OC(=O)Nc1ccccc1", "note": "(stereo not given)", "activity, negative = inhibition": "0.509% [at 42.5 µM] (inactive)"}
{"smiles": "CCCC(=O)OCC", "activity, negative = inhibition": "4.36% (inactive)"}
{"smiles": "CN(c1nccc(=O)[nH]1)C1CCN(c2nc3ccccc3n2Cc2ccc(F)cc2)CC1", "activity, negative = inhibition": "56.8% [at 42.5 µM] (inactive)"}
{"smiles": "CN(C(=O)CCCOc1ccc2[nH]c(=O)ccc2c1)C1CCCCC1", "activity, negative = inhibition": "35.2% [at 42.5 µM] (inactive)"}
{"smiles": "CCCc1ccccc1", "activity, negative = inhibition": "-20.2% (inactive)"}
{"smiles": "CC(=O)CC(=O)c1ccccc1", "Potency": "10.9 µM (active)"}
{"smiles": "CN(C)CC[C@@H](c1ccc(Br)cc1)c1ccccn1", "activity, negative = inhibition": "-7.49% [at 42.5 µM] (inactive)"}
{"smiles": "CC(C)(C)C1CCCCC1O", "note": "(stereo not given)", "activity, negative = inhibition": "9.84% (inactive)"}
{"smiles": "CN1CCN(C2=Nc3cc(Cl)ccc3Nc3ccccc32)CC1", "activity, negative = inhibition": "29.6% [at 42.5 µM] (inactive)"}
{"smiles": "Nc1cnn([C@@H]2O[C@H](CO)[C@@H](O)[C@H]2O)c(=O)n1", "activity, negative = inhibition": "-29.9% (inactive)"}
{"smiles": "CCN(CC)CCc1nc(-c2ccccc2)no1", "activity, negative = inhibition": "37.6% [at 42.5 µM] (inactive)"}
{"smiles": "Cc1ccc(O)c([C@H](CCN(C(C)C)C(C)C)c2ccccc2)c1", "activity, negative = inhibition": "-5.08% [at 42.5 µM] (inactive)"}
{"smiles": "O=C(O)c1cccc(N(Cc2cccnc2)c2ccc(OC(F)F)c(OC(F)F)c2)c1", "activity, negative = inhibition": "16.6% (inactive)"}
{"smiles": "Cc1ccccn1", "activity, negative = inhibition": "6.63% (inactive)"}
{"smiles": "Cc1ccc2c(ccc3ccccc32)c1", "activity, negative = inhibition": "69.4% (inactive)"}
{"smiles": "O=[N+]([O-])c1cc[n+]([O-])cc1", "Potency": "43.3 µM (active)"}
{"smiles": "NC(N)=N/N=C/c1c(Cl)cccc1Cl", "activity, negative = inhibition": "-16.4% [at 42.5 µM] (inactive)"}
{"smiles": "Cc1cc(NC(=O)C(=O)O)cc(C)c1Oc1ccc(O)c2c1CCC2", "activity, negative = inhibition": "48.8% (inactive)"}
{"smiles": "CCCCOC(=O)/C=C\\C(=O)OCCCC", "activity, negative = inhibition": "-10.3% (inactive)"}
{"smiles": "NCCCOCCOCCOCCCN", "activity, negative = inhibition": "6.84% (inactive)"}
{"smiles": "c1ccc(OCc2ccc(CCCN3CCOCC3)cc2)cc1", "activity, negative = inhibition": "132% [at 42.5 µM] (inactive)"}
{"smiles": "Cc1cccc(C(C)(C)C)c1O", "activity, negative = inhibition": "0.518% (inactive)"}
{"smiles": "Cl/C(=C\\n1cncn1)c1ccc(Cl)cc1Cl", "activity, negative = inhibition": "129% [at 42.5 µM] (inactive)"}
{"smiles": "CCCCCc1ccc(N)cc1", "activity, negative = inhibition": "4.53% (inactive)"}
{"smiles": "CC(=O)c1ccc2c(c1)[C@H](NC(=O)c1ccc(F)cc1)[C@@H](O)C(C)(C)O2", "activity, negative = inhibition": "74.7% (inactive)"}
{"smiles": "CCOC(=O)[C@H](CCc1ccccc1)N[C@H]1CCc2ccccc2N(CC(=O)O)C1=O", "activity, negative = inhibition": "45.1% [at 42.5 µM] (inactive)"}
{"smiles": "CC(=O)O[C@H]1C[C@@H]2CC[C@@H]3[C@H](CC[C@@]4(C)[C@H]3C[C@H]([N+]3(C)CCCCC3)[C@@H]4OC(C)=O)[C@@]2(C)C[C@@H]1N1CCCCC1", "activity, negative = inhibition": "-12.7% [at 42.5 µM] (inactive)"}
{"smiles": "CC[C@H](C)[C@H](N)C(=O)O", "activity, negative = inhibition": "1.74% [at 42.5 µM] (inactive)"}
{"smiles": "C=Cc1c(C)c2cc3[nH]c(cc4nc(cc5nc(cc1[nH]2)C(C)=C5CCC(=O)O)C(CCC(=O)O)=C4C)c(C)c3C=C", "activity, negative = inhibition": "-10.8% [at 42.5 µM] (inactive)"}
{"smiles": "O=C1CCCCCO1", "activity, negative = inhibition": "-1.19% (inactive)"}
{"smiles": "Cn1sccc1=O", "Potency": "24.3 µM (active)"}
{"smiles": "O=S(=O)(O)c1ccc(O)c2ncccc12", "activity, negative = inhibition": "92.2% (inactive)"}
